The nature of test [1]: qHTS assay to identify small molecule antagonists of the estrogen receptor beta (ER-beta) signaling pathway - cell viability counter screen (AID 1259382).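 For activity change, negative = cytotoxicity: HEK293T cells carrying ER-beta-UAS-bla reporter stimulated with estradiol; series mostly up to about 92 µM.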 Note: nearly all actives have a fitted effect of over 55% in size. Note: potency is the fitted concentration of half-maximal effect. Put shortly:
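Readout: luminescence, CellTiter-Glo, same wells as bla assay. System: ER-beta-UAS-bla GripTite HEK293T, 2% charcoal-stripped FBS. Exposure: compounds plus 1nM 17-beta-estradiol, 16 hr, 37C.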

For test [2], the target named is Estrogen receptor (Homo sapiens) (UniProt P03372). Kind of test: qHTS assay to identify small molecule agonists of the estrogen receptor alpha (ER-alpha) signaling pathway in the presence of an antagonist (AID 1259383; calls by dose curve; note: top concentration of the series differs between compounds; nearly all actives have a fitted effect of over 15% in size). Put shortly: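 Quantitative HTS confirmation: compounds titrated at 15 concentrations onto estrogen-deprived VM7Luc4E2 cells carrying a four-ERE luciferase construct, with ICI-182,780 present at 10.0nM final. Signal is luminescence after 22hr exposure.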
For orientation: Quantitative high-throughput screening tests each substance at several concentrations.

A short description of test [3]: qHTS assay to identify small molecule agonists of the estrogen receptor alpha (ER-alpha) signaling pathway in the presence of an antagonist - cell viability counter screen (AID 1259386). For activity change, negative = cytotoxicity: series mostly up to about 92 µM.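 Note: cells exposed to compounds for 22 h at 37 °C before the viability read; nearly all actives have a fitted effect of over 30% in size.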 Note: potency is the fitted concentration of half-maximal effect. Put shortly: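 The test measures whether compounds kill ER-alpha reporter cells (VM7Luc4E2) under antagonist co-treatment (ICI-182,780, 10.0nM). Fluorescence from CellTiter-Fluor is read after a 22hr exposure.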

In test [4] the target is Progesterone receptor (Homo sapiens) (UniProt P06401). Kind of test: qHTS assay to identify small molecule agonists of the progesterone receptor (PR) signaling pathway (AID 1346784; calls by dose curve; note: nearly all actives have a fitted effect of over 30% in size). The procedure, abridged:
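Using charcoal-stripped serum (2%) to limit endogenous steroids, PR-UAS-bla HEK 293T cells received compounds for 16 hr at 37C after 6 hr plating; beta-lactamase FRET fluorescence was recorded following 2 hr substrate loading at room temperature.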

Test [5] has the same target. Kind of test: qHTS assay to identify small molecule antagonists of the progesterone receptor (PR) signaling pathway (AID 1346795; active = well fitted inhibition curve with a large enough effect in the signal ratio in the repeat runs, not every such curve was filed as active; the % refers to the signal ratio). The procedure, abridged:
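Inhibition of R5020-induced (1 nM final) beta-lactamase reporter signal in PR-UAS-bla HEK293T cells was scored by FRET fluorescence after overnight (16 hr) compound treatment.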

Test [6] is described as follows: qHTS assay to identify small molecule antagonists of the progesterone receptor (PR) signaling pathway - cell viability counter screen (AID 1346798). For activity change, negative = cytotoxicity: series mostly up to about 92 µM. Note: nearly all actives have a fitted effect of over 50% in size. Note: potency is the fitted concentration of half-maximal effect. The procedure, abridged:
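ATP content as viability readout: CellTiter-Glo luminescence, 30 min room temperature, in PR-UAS-bla HEK293T cells after 16 hr compound/R5020 treatment at 37C and 5% CO2.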

A short description of test [7]: qHTS assay to identify small molecule agonists of the progesterone receptor (PR) signaling pathway - cell viability counter screen (AID 1346799; calls by dose curve; note: nearly all actives have a fitted effect of over 45% in size; note: potency is the fitted concentration of half-maximal effect). The procedure, abridged: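 Cytotoxicity in PR-bla HEK293T cells: 16 h compound, 37C; CellTiter-Glo added post-FRET read; luminescence after 30 min RT.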
The nature of test [8]: qHTS assay to identify small molecule antagonists of the TGF-beta/Smad signaling pathway - cell viability counter screen (AID 1346824). Note: nearly all actives have a fitted effect of over 50% in size. The procedure, abridged:
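Cytotoxicity counter-screen run in the same wells as the beta-lactamase Smad reporter read: CellTiter-Glo luminescence after 30 min at room temperature. HEK 293T SBE-bla cells had 5 hr compound exposure at 37 C with TGF-beta1 (0.25 ng/mL stock).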

Test [9] is described as follows: qHTS assay to identify small molecule agonists of the TGF-beta/Smad signaling pathway - cell viability counter screen (AID 1346829). Note: top concentration of the series differs between compounds; nearly all actives have a fitted effect of over 45% in size. The procedure, abridged: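 In parallel with the Smad reporter read, viability of HEK 293T cells stably carrying SBE-bla is quantified by ATP luminescence following 5 hr compound treatment.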
Test [10] can be described thus: qHTS assay to identify small molecule agonists of the TGF-beta/Smad signaling pathway (AID 1346859; active = well fitted activation curve with a large enough effect in the signal ratio in the repeat runs, not every such curve was filed as active; the % refers to the signal ratio; note: series mostly up to about 77 µM). Put shortly: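 Stable Smad binding element-beta-lactamase HEK 293T cells; 5 hr compound exposure at 37 C under 5% CO2; 2 hr room-temperature substrate step; fluorescence excited at 405 nm, collected at 460 nm and 530 nm.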
Test [11] deals with Thyrotropin-releasing hormone receptor (Homo sapiens) (UniProt P34981). Kind of test: qHTS assay to identify small molecule antagonists of the thyrotropin-releasing hormone receptor (TRHR) signaling pathway (AID 1346877; active = well fitted inhibition curve with a large enough effect in the repeat runs, not every such curve was filed as active; note: series mostly up to about 51 µM). Put shortly: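 Overnight-plated (18 h, 37 °C) HEK293 cells expressing TRHR were dye-loaded 2 h, treated with compound, then stimulated with TRH at 1 nM final. Fluorescence intensity was captured every second for 3 min.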

Test [12] is described as follows: Human pregnane X receptor (PXR) small molecule agonists, qHTS cell viability counter screen (AID 1346977). Note: nearly all actives have a fitted effect of over 50% in size. Note: potency is the fitted concentration of half-maximal effect. The procedure, abridged: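 Readout is CellTiter-Fluor fluorescence from PXR-Luc HepG2 cells. Plated cells rested 5hr, then were treated with compounds for 24hr at 37C and 5% CO2, with reagent present during the last hour.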
Test [13] is described as follows: Caspase-3/7 induction in HepG2 cells by small molecules, qHTS assay (AID 1346978). Note: nearly all actives have a fitted effect of over 15% in size. Note: potency is the fitted concentration of half-maximal effect. Put shortly:
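Caspase-3/7 induction was measured by Caspase-Glo 3/7 luminescence (30 min, room temperature) after a 17 hr compound exposure of wild-type HepG2 cells seeded at 2,000 per well and pre-incubated 5 hr.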

Test [14] is described as follows: Caspase-3/7 induction in CHO-K1 cells by small molecules, qHTS cell viability counter screen (AID 1346979). Note: nearly all actives have a fitted effect of over 35% in size. Note: potency is the fitted concentration of half-maximal effect. The procedure, abridged: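 To flag cytotoxic compounds, treated CHO-K1 wild-type cells were given CellTiter-Fluor at 16hr and read fluorescently after 1hr at 37C; the caspase-3/7 luminescence was measured in these same wells.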
Test [15] in a line: Caspase-3/7 induction in CHO-K1 cells by small molecules, qHTS assay (AID 1346980). Note: nearly all actives have a fitted effect of over 15% in size. The procedure, abridged:
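Luminescent Caspase-Glo 3/7 read (30min, room temperature) quantified apoptosis induction. Cells were wild-type CHO-K1, treated with compound for 17hr at 37 C and 5% CO2.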

Test [16] can be described thus: Caspase-3/7 induction in HepG2 cells by small molecules, qHTS cell viability counter screen (AID 1346981). For activity change, negative = cytotoxicity: series mostly up to about 92 µM. Note: nearly all actives have a fitted effect of over 30% in size. Note: potency is the fitted concentration of half-maximal effect. The procedure, abridged:
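Treatment of HepG2 cells with DMSO-delivered compounds ran 16 hr at 37 C following a 5-hr pre-incubation of 2,000 cells/well. CellTiter-Fluor fluorescence, read after 1 hr, served as the viability measure in a qHTS format.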

The nature of test [17]: qHTS assay to identify small molecule agonists or antagonists of the thyroid stimulating hormone receptor (TSHR) signaling pathway - wild type cell line counter screen (AID 1259384; calls by dose curve). The procedure, abridged:
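Counter screen in untransfected Hek293: compounds (15-point titration, triplicate) plus phosphodiesterase inhibitor Ro20-1724 added after 18 h plating; 30 min RT. Intracellular cAMP via competitive d2/cryptate immunoassay, 1 h incubation.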

The target of test [18] is Thyrotropin receptor (Homo sapiens) (UniProt P16473). As to the kind of experiment: qHTS assay to identify small molecule antagonists of the thyroid stimulating hormone receptor (TSHR) signaling pathway (AID 1259385; calls by dose curve; note: nearly all actives have a fitted effect of over 20% in size). The procedure, abridged:
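Antagonist mode: compound-treated TSHR-expressing HEK293 cells were stimulated with 1.5 ng/mL TSH (final) in presence of Ro20-1724 for 30 min at RT. HTRF cAMP detection after 1 h; each compound tested at 15 concentrations, triplicate.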

For test [19], the target named is Thyrotropin-releasing hormone receptor (Homo sapiens) (UniProt P34981). Kind of test: qHTS assay to identify small molecule agonists of the thyrotropin-releasing hormone receptor (TRHR) signaling pathway (AID 1346891; calls by dose curve;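 note: HEK293 cells expressing TRHR with calcium dye readout; series mostly up to about 58 µM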). Put shortly: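 In 1536-format, 1500 TRHR-Hek293 cells per well grew 18 h, took up calcium dye for 2 h at 37 °C, received compound, and were read kinetically; 15-point titrations, triplicates.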

The target in test [20] is Nuclear receptor subfamily 1 group I member 2 (Homo sapiens) (UniProt O75469). As to the kind of experiment: Human pregnane X receptor (PXR) small molecule agonists, qHTS assay (AID 1346982). Note: nearly all actives have a fitted effect of over 35% in size. Note: potency is the fitted concentration of half-maximal effect. Put shortly:
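Stable HepG2 line reporting PXR-mediated CYP3A4 expression via luciferase. Treatment: 24 hr with compounds in DMSO at 37 C. Detection: ONE-Glo luminescence.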

A number with no mark means an inactive call. Results filed as inconclusive are left out. Active and inactive are the calls of the source. Unless noted, calls come from the whole dose curve; as a rule, active = well fitted curve in the direction sought with a large enough effect in the repeat runs; inconclusive = weak or mixed curves; inactive = no such curve, though single readings can be large; an effect the other way counts as inactive or inconclusive.

This note sets out measurements from PubChem BioAssay (Tox21).
% is set by controls: 0 for no effect and ±100 for the full control effect.

Sequence of Estrogen receptor (Homo sapiens) (P03372 whole entry, looked up): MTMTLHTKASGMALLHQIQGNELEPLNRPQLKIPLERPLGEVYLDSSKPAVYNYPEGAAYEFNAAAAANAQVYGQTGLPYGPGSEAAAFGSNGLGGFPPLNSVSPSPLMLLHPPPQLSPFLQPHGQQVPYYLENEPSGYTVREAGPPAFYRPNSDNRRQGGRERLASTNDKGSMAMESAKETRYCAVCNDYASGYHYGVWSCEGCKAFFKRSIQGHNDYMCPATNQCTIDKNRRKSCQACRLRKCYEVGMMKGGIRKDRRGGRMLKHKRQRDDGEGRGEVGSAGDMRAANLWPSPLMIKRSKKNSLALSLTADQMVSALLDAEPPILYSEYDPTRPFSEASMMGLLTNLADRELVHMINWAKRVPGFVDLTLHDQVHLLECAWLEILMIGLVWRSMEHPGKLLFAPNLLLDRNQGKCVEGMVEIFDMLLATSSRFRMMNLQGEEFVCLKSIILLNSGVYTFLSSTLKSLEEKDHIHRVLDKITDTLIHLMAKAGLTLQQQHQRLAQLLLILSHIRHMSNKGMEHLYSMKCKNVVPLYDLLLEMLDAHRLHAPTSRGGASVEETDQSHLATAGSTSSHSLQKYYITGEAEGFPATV
Sequence of Nuclear receptor subfamily 1 group I member 2 (Homo sapiens) (O75469 whole entry, looked up): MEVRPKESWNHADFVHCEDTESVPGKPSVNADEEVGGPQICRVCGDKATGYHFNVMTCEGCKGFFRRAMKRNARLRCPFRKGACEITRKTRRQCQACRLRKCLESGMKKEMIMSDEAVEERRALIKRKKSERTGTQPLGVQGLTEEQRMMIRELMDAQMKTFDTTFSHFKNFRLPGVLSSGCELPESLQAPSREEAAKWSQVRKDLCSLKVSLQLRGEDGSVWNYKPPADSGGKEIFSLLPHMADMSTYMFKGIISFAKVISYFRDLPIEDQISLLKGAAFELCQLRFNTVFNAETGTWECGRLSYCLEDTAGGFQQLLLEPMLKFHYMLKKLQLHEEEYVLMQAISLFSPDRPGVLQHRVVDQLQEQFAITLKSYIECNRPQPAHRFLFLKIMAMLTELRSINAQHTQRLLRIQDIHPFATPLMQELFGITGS
Sequence of Thyrotropin receptor (Homo sapiens) (P16473 whole entry, looked up): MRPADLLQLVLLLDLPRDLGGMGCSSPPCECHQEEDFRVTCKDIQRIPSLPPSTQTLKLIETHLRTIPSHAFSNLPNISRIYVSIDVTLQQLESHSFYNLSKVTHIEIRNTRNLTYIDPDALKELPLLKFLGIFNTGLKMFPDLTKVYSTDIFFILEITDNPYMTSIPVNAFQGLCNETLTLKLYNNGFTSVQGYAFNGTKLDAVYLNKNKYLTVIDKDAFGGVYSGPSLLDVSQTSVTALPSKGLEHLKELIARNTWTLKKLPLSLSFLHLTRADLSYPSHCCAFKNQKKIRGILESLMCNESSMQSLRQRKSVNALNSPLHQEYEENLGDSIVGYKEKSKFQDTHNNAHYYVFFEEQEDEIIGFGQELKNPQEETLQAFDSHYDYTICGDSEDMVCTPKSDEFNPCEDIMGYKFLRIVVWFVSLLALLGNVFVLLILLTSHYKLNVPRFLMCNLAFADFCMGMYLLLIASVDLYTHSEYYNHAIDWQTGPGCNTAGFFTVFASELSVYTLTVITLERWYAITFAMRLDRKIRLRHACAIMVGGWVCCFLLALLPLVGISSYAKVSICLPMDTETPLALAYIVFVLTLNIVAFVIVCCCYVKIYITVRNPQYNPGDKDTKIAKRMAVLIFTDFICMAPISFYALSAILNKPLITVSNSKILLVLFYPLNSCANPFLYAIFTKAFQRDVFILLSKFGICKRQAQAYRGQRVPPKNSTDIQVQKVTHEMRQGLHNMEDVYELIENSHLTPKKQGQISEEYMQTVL
Sequence of Thyrotropin-releasing hormone receptor (Homo sapiens) (P34981 whole entry, looked up): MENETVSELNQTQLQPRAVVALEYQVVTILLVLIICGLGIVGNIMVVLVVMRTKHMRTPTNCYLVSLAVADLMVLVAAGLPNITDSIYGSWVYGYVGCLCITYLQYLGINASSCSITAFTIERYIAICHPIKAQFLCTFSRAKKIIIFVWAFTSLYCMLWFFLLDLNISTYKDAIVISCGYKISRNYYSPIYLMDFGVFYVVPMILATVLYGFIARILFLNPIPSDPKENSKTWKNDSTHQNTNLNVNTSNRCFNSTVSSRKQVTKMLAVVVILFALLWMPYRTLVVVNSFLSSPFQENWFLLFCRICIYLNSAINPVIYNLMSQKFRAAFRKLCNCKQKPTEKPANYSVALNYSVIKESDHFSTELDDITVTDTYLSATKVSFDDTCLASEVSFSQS
Sequence of Progesterone receptor (Homo sapiens) (P06401 whole entry, looked up): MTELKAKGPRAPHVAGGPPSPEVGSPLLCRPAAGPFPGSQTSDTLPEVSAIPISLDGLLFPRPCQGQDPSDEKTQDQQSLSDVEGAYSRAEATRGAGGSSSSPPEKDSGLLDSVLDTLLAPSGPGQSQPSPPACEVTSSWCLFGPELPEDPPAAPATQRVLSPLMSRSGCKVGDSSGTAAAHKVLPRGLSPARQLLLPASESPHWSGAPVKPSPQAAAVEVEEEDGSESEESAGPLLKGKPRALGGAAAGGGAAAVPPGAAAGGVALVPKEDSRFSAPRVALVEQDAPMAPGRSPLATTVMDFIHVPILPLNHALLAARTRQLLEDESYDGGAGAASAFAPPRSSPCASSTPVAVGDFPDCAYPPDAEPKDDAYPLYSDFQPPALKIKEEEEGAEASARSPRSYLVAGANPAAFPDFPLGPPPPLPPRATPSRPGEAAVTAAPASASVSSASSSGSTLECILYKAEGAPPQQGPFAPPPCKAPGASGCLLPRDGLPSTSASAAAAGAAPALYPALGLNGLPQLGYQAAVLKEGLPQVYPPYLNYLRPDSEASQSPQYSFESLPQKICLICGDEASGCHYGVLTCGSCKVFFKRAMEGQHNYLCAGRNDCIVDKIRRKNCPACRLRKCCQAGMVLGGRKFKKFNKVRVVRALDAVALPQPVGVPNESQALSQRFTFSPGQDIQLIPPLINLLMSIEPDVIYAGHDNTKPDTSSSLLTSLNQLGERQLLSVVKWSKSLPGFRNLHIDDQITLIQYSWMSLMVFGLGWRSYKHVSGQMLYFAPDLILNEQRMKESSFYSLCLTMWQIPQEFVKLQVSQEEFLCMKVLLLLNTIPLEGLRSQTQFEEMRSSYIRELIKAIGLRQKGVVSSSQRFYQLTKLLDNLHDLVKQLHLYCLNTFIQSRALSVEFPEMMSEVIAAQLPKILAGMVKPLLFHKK

For `C/C(=N\[Si](C)(C)C)O[Si](C)(C)C`, the Potency result in [1], in test [2], in [3], in [5], in test [6] and in test [7] was “inactive” each time. The Potency entry in test [8], in test [9], in test [11], in test [12], in test [13] and in test [14] was “inactive” each time. The Potency result in [15] and in test [16] was “inactive” each time. In addition, the outcome in test [4] and in test [10] was inactive.
Consider `CCN(CCC#N)c1ccc(N=Nc2ccc([N+](=O)[O-])cc2)cc1`, for which the Potency entry in test [1], in test [17], in test [18], in [3], in test [5] and in [6] was “inactive” each time. For the same compound, the Potency entry in test [7], in test [8], in [9], in test [11], in test [19] and in test [12] was “inactive” throughout. In addition, the Potency result in test [13], in [15] and in test [16] was “inactive” each time. Further, the outcome in test [4] and in [10] was inactive. Further, the Potency in [20] was 6.11 µM (active).
For `CCCC(=O)c1cc(O)c(O)cc1O`, the Potency entry in [1], in test [2], in [8], in test [9], in [19] and in test [13] was “inactive” in each case. Besides, the Potency result in test [15] was “inactive”. The Potency in test [3] is 30.6 µM (active); in test [12] it was 44.7 µM (active); in test [16], 40.9 µM (active).
As to `CC/C(=C(/c1ccc(O)cc1)c1ccc(OCCN(C)C)cc1)c1ccccc1`, the Potency is 28.5 µM (active) in test [1]; 32 µM (active) in test [6]; 18 µM (active) in test [7]; 18 µM (active) in test [12]; 40.3 µM (active) in [13]; 32 µM (active) in test [14]. Also, the Potency in [16] was 28.5 µM (active). Also, the Potency result in test [17], in test [18], in test [11] and in [19] was “inactive” in each case.
For `ClC(c1ccccc1)(c1ccccc1)c1ccccc1`, the Potency entry in test [1], in [3], in test [6], in test [7], in [8] and in test [9] was “inactive” throughout. The Potency entry in test [19], in test [12], in test [13], in test [15] and in [16] was “inactive” in each case. For the same compound, the outcome in test [4] and in [10] was inactive. In addition, the Potency in test [20] was 9.69 µM (active).
As for `Cc1cccc(C)c1C`, the Potency result in [1], in [17], in [18], in [3], in test [5] and in test [6] was “inactive” each time. Further, the Potency result in test [7], in test [8], in test [9], in test [11], in test [19] and in test [12] was “inactive” each time. In addition, the Potency result in [13], in [15], in test [16] and in [20] was “inactive” in each case. Besides, the compound was called inactive in [4] and in test [10].
In the case of `O=C(O)CN(CCCN(CC(=O)O)CC(=O)O)CC(=O)O`, the activation was -0.204% [at 19 µM] in [2]; 8.3% [at 19 µM] in test [4]; 0.66% [at 15.8 µM] in test [10]; 0.0527% [at 11.8 µM] in test [19]; 1.69% [at 19 µM] in test [20]. Further, the cAMP activity change in [17] was 0.161% [at 18.9 µM, active compounds read high]. In addition, the activity change, negative = inhibition is 1.63% [at 19 µM] in test [18] and -17.6% [at 18.9 µM] in [5]. Moreover, the activity change, negative = cytotoxicity was -13.1% [at 19 µM] in test [3], -17.6% [at 18.9 µM] in [6], -13.8% [at 19 µM] in test [7] and -5.77% [at 15.8 µM] in test [9]. Also, the viability change, negative = cytotoxic in [8] is 5.13% [at 15.8 µM]. The activity, negative = inhibition in test [11] was -1.06% [at 10.5 µM]. For the same compound, the caspase activation in test [13] was 0.754% [at 19 µM]. The caspase-3/7 activation in test [15] is 5.17% [at 19 µM].
`Nc1cc([N+](=O)[O-])cc(Cl)c1O`: the Potency entry in [1], in test [2], in test [5], in test [6], in test [7] and in [8] was “inactive” each time. Moreover, the Potency entry in test [9], in test [11], in test [13] and in test [15] was “inactive” in each case. The outcome in test [4] and in test [10] was inactive. Further, the Potency in test [16] is 61.1 µM (active).
